From PubChem BioAssay (EPA / NIEHS)
Records with an inconclusive call do not appear. Active and inactive are the calls of the source. Rule for the calls: active = hit-call score of the fitted dose curve at least 0.9, where 1 is the maximum; inconclusive = response in the unintended direction; inactive = score below 0.9.

These molecules were tested against human Norepinephrine Transporter (NET), SLC6A2 (gene 6530) (UniProt P23975) (assay: NVS_TR_hNET: NovaScreen (NVS) Transporter Assay for human Norepinephrine Transporter (NET) (AID 2283377);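 note: cell-free membrane protein extracted from CHO cells expressing human NET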;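 for AC50: displacement of radioligand from human NET seen as loss of scintillation signal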).
human Norepinephrine Transporter (NET), SLC6A2 (gene 6530), sequence (P23975 whole entry, looked up): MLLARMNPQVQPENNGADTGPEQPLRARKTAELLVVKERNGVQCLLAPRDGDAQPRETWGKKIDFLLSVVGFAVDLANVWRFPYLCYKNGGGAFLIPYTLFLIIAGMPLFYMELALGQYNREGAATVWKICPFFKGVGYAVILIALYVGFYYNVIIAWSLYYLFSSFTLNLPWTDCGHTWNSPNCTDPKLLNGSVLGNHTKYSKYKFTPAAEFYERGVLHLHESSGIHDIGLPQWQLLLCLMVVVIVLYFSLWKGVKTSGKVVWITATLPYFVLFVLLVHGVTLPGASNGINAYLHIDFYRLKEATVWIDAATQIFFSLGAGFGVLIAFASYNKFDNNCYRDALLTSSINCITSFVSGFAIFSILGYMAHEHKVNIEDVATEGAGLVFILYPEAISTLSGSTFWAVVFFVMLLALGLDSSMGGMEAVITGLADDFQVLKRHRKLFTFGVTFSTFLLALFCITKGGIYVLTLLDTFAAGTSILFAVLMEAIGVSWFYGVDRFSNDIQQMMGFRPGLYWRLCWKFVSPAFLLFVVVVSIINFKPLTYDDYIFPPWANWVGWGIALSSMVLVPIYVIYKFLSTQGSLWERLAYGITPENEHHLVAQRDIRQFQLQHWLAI
Summary of the method: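 Single-concentration duplicate screen at 25 uM, then concentration-response for actives; displacement of specific radioligand from human NET in CHO membrane extracts, filter-based scintillation detection at 1 h relative to DMSO.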

outcome, inactive:
O=C(O)c1cccc(Oc2ccccc2)c1
COc1ccc2sc(C(=O)Nc3nnn[nH]3)c(OC(C)C)c2c1

AC50, active:
Cn1c(=O)cc(Oc2ccc(F)cc2F)c2cnc(NCC(C)(C)O)nc21 4.35 µM

The molecules below were run against Agonist Androgen Response Element (ARE), AR (gene 367) (UniProt P10275) (assay: OT_AR_ARELUC_AG_1440: Odyssey Thera (OT) 24-hour CHO-K1 Luciferase Assay for Agonist Androgen Response Element (ARE) (AID 2283379)).
Agonist Androgen Response Element (ARE), AR (gene 367), sequence (P10275 whole entry, looked up): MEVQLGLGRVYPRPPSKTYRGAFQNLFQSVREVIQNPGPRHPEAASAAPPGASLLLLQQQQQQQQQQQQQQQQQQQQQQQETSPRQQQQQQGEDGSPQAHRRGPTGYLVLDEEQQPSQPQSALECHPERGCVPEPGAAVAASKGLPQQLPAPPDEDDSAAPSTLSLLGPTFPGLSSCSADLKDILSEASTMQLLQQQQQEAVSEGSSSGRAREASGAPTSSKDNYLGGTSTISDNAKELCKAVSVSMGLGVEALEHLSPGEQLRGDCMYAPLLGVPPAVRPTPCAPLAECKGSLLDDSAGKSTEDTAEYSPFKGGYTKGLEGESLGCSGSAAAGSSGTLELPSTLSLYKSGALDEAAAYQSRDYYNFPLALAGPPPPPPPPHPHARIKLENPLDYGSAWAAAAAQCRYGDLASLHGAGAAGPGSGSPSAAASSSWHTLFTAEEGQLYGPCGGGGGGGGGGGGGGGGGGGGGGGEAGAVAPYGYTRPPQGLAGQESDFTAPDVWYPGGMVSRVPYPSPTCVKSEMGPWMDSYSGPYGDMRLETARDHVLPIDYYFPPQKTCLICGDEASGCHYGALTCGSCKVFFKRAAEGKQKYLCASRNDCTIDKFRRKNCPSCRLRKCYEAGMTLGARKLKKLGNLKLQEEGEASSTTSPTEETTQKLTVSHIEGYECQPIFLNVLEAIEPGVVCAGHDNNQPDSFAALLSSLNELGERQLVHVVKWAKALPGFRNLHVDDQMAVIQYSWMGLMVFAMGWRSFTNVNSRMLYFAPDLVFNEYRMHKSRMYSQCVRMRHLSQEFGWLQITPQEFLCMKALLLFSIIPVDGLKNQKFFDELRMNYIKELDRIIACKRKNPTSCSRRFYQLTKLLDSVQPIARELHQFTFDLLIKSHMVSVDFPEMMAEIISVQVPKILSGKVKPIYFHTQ
Summary of the method: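 Readout: luciferase bioluminescence from CHO-K1 ARE-luc cells, measured 24 h post-dosing; agonism = increased mean luminescence vs DMSO controls, fitted in positive direction.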

outcome, inactive:
CC(C)=CCC/C(C)=C/CO
CN(C)c1ccc(N=NS(=O)(=O)O)cc1
C1N2CN3CN1CN(C2)C3
CCCCC(CC)COC(=O)c1ccc(C(=O)OCC(CC)CCCC)cc1 (stereo unspecified)
Cc1ccc(N)cc1O
CCNc1ccccc1
CC(C)=CCCC(C)CCO (stereo unspecified)
CC1(C)C(=O)N(Br)C(=O)N1Br
Nc1nc2ncc(CNc3ccc(C(=O)N[C@@H](CCC(=O)O)C(=O)O)cc3)nc2c(=O)[nH]1
CC(C)=CCC/C(C)=C\CO
Cc1ccc(O)cc1
O=C(O)c1cccc(N(Cc2cccnc2)c2ccc(OC(F)F)c(OC(F)F)c2)c1
O=C(CCCCCCCCc1cccnc1)N1CCC(C=C(c2ccccc2)c2ccccc2)CC1
